Mito fusion act: blocks mitochondrial division or promotes mitochondrial fusion | Potency, µM (titrated, usually from 46.1 µM), inactives show at the top dose growth rescue (activation), usual class: activators | 0.23% of 320,000 active | AID 485298 | S. cerevisiae fusion-defective mutant growth rescue, CellTiterGlo 48 h; further: % of control where 0% means no effect; nearly all actives have a fitted effect of over 45% in size
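Read-out: ATP-based luminescence (CellTiterGlo, 10 min ambient) reporting growth of fusion-defective ts yeast after 48 hours at 37C on glycerol/ethanol YPEG medium in the presence of compound.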
GLP1R ag: agonists of human GLP-1 receptor; P43220; HEK293 GLP-1R CRE-luciferase, luminescence, 4-6 h; cells express a hypersensitive GLP-1R form; Potency, µM (top dose mostly 45.6 µM), for inactives: top-dose activation, actives largely listed as activators; 0.007% of 380,000 active; AID 624172; further: % of control where 0% means no effect
Target sequence (P43220 whole entry, looked up): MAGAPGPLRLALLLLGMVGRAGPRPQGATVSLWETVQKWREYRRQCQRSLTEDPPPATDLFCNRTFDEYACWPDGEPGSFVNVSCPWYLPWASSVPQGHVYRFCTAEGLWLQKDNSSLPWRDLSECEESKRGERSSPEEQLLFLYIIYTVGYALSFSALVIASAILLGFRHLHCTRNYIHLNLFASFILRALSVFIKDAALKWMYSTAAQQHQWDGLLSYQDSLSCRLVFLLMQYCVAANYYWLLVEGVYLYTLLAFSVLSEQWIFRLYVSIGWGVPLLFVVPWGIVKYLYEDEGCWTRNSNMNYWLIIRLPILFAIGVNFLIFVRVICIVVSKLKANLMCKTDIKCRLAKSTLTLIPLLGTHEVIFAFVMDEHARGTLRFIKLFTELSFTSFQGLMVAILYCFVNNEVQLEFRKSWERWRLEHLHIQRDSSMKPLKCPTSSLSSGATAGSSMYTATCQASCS
GLP-1R inv ag: acts as inverse agonist at human GLP-1 receptor; P43220; HEK293 GLP-1R CRE-luciferase, luminescence, 24 h; GLP-1R form is constitutively active; Potency, µM (titrated, usually from 38.3 µM), for the others: at the highest dose activity change, negative = inhibition, usual class: inhibitors; 1.6% of 410,000 active; AID 624417; further: on the % scale 0 is the no-effect control and ±100 the full control effect; nearly all actives have a fitted effect of over 55% in size
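GLP-1R inverse agonism mode: basal reporter luminescence in engineered HEK293 cells measured after one day of compound exposure at 37 deg C, with a 12 min room-temperature detection step.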
BRCA1 expr up: activators of BRCA1 expression | MCF7-BRCA1-FFLuc reporter, luminescence, 48 h; response scale: scaled: vehicle 0%, 10 µM genistein 100% | Potency, µM (highest dose often 46.1 µM), without a hit: at the highest dose activation, usual class: activators | 1.1% of 380,000 active; further: nearly all actives have a fitted effect of over 80% in size
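First, MCF7-BRCA1-FFLuc cells (2000/well) attach for 2 h; next, compounds are pin-added and incubated 48 h at 37 °C; finally, luciferase reagent is added and luminescence read after 15 min.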
HEK293 tox: cytotoxicity in counter-screen for GLP-1R inverse agonists. HEK293 cAMP-luciferase reporter cells, luminescence, 24 h. Potency, µM (doses to about 38.3 µM), for inactives: at the highest dose activity change, negative = inhibition, usual class: inhibitors. 0.13% of 410,000 active;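 further: loss of luciferase light is scored as toxicity; on the % scale 0 is the no-effect control and ±100 the full control effect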
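To flag toxic compounds, the library was rerun on cells for 24 hr at 37 deg C and 5% CO2. Viability-linked luminescence was captured 12 min after adding luciferase detection reagent.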
Numbers without * were called inactive; ? = inconclusive; . = not tested or not shown; ! = a repeat was not active. Hits are enriched below; roughly 2.8% of the tested compounds scored in any of these assays. The call rests on the fitted dose curve; in most records, active means well fitted curve in the direction sought with a large enough effect; inconclusive means small, poorly fitted or top-dose-only effect, or another doubt; inactive means no such curve, though single readings can be large; an effect the other way counts as inactive or inconclusive. Potency means the concentration at half of the fitted maximal effect.

SMILES	Mito fusion act	GLP1R ag	GLP-1R inv ag	BRCA1 expr up	HEK293 tox
CCOc1ccc(NC(=O)NC2CCOC(C)(C)C2)cc1 (centres undefined)	1%	-10%	0%	55%	-6%
CC1CCCC(NC(=O)/C=C/c2c(F)cccc2Cl)C1C (centres undefined)	.	16%	?	11µM*	-5%
O=S(=O)(Nc1ccccc1-c1ccccc1)c1ccccc1	.	12%	6.3µM*	-29%	2%
NC(N)=NS(=O)(=O)c1ccc(NC(=S)NC(=O)/C=C/c2cccs2)cc1	2%	-1%	5%	2%	-8%
COC(=O)c1ccc(NC(=O)Nc2cccc(F)c2)cc1	2%	-1%	?	98%	?
COc1ccc(CN2CCC[C@]3(N[C@H](c4ccc(C(F)(F)F)cc4)[C@@H]4C(=O)N(Cc5ccccc5)C(=O)[C@@H]43)C2=O)cc1	.	-2%	8.9µM*	-22%	-3%
O=C(Nc1ccc(-c2cnco2)cc1)c1ccc(F)cc1F	-2%	-1%	16%	5µM*	0%
COc1ccc(C2CC2/C(=N/O)c2ccccc2)cc1 (centres undefined)	-4%	8%	4%	11µM*	9%
O=C(O)C(=O)Nc1cccc(C2=NN=N[N]2)c1	.	0%	.	.	.
Cc1ccc(CN2C(=O)CSC2c2ccc(F)cc2)cc1 (centres undefined)	-13%	17%	?	-34%	2%
N#C/C(=C\c1cccs1)C(=O)NCc1ccccc1	-4%	12%	-1%	-10%	-5%
Cc1cccc(NNC(=S)Nc2ccccc2)c1	.	-1%	5.6µM*	-9%	?
CC(/C=C/c1ccccc1F)=N\NC(=O)c1ccccc1	-1%	4%	21%	3.2µM*	-26%
Brc1ccc(-c2csc(N3CCOCC3)n2)cc1	-16%	12%	7%	11µM*	6%
Cc1ccc(S(=O)(=O)NCC(=O)N2CCc3ccccc3C2)cc1	0%	2%	4%	-30%	0%
Cc1noc(C)c1COC(=O)CCN1c2ccccc2Sc2ccccc21	22%	16%	4.5µM*	25%	16%
Cc1ccc(CN2C(=O)CSC2c2ccccc2F)cc1 (centres undefined)	13%	11%	10µM*	-6%	18%
CCNc1nc(C23CC4CC(CC(C4)C2)C3)cs1	6%	5%	2.8µM*	2%	-28%
Cc1cccc(C)c1N1CCN(C(=O)c2ccc3c(c2)OCO3)CC1	11%	-2%	10µM*	-23%	11%
CC1CCCN(C(=O)CNC(=O)c2sc3ccccc3c2Cl)C1 (centres undefined)	10%	13%	?	?	4%
Fc1cccc(/C=N/Nc2ccccn2)c1	-10%	0%	?	7.9µM*	?
Fc1ccc(-c2nc3ccc(Br)cn3c2Cc2ccccc2C(F)(F)F)cc1	.	-1%	?	-37%	2%
CC(=O)c1c(C)n(-c2ccc(Cl)cc2)c2ccc(OC(=O)COc3ccccc3)cc12	.	.	4%	.	1%
CC1(c2ccccc2)O[C@@H]2C[C@H]3[C@@H]4CCC5=CC(=O)C=C[C@]5(C)[C@@]4(F)[C@@H](O)C[C@]3(C)[C@]2(C(=O)CO)O1 (some centres undefined)	2%	4%	7.9µM*	-39%	2%
COc1ccccc1NC(=O)C1=C(C)Nc2nc(SCc3ccccc3)nn2C1c1ccccn1 (centres undefined)	.	1%	16%	13%	-5%
SMILES	Mito fusion act	GLP1R ag	GLP-1R inv ag	BRCA1 expr up	HEK293 tox
Cc1c(C(=O)N2CCN(c3ccc(F)cc3)CC2)sc2ncnc(N3CCN(c4ccccn4)CC3)c12	23%	-4%	?	-89%	?
COc1ccc(NC(C)C(=O)Nc2ccc(C(C)(C)C)cc2)cc1Cl (centres undefined)	22%	10%	4.5µM*	-55%	-21%
CC(C)(C)CC(=O)OCC(=O)[C@@]12OC(C)(C)O[C@@H]1C[C@H]1[C@@H]3CCC4=CC(=O)C=C[C@]4(C)[C@@]3(F)[C@@H](O)C[C@]12C	.	-3%	.	.	.
CCc1cccc(NC(=O)C2CCN(S(=O)(=O)c3cccc(-c4noc(C)n4)c3)CC2)c1	.	.	?	.	11%
CN(C)S(=O)(=O)N(CC(=O)NCCSCc1ccc(Cl)cc1)c1ccccc1	5%	15%	8.9µM*	2%	5%
O=C(/C=C/c1c(F)cccc1Cl)N1CCOCC1	4%	0%	16%	10µM*	1%
CC1c2cc3c(cc2CCN1C(=O)c1ccc(Cl)cc1)OCCCO3 (centres undefined)	-8%	13%	?	-14%	-12%
O=C(CCN1C(=O)c2cccc3cccc(c23)C1=O)N1CCOCC1	-8%	1%	12%	13µM*	21%
CCNS(=O)(=O)c1ccc(C(=O)OCc2cc(=O)oc3cc(OC)ccc23)cc1	-1%	12%	6%	0%	-5%
CCCn1nc2ccccc2c1P(=N)(N1CCOCC1)N1CCOCC1	-1%	9%	5%	2%	-2%
Cc1ccc(C)c(CSc2nnc(-c3ccccn3)n2N)c1	2%	2%	-16%	11%	-26%
Cc1oc2cc3oc(=O)c(CCC(=O)NC4CC4)c(C)c3cc2c1C	8%	6%	5%	6.3µM*	1%
Cc1ccc(C)c(S(=O)(=O)N2CCN(C(=O)CCC(=O)NCc3ccc(Cl)cc3)CC2)c1	6%	2%	?	3%	-10%
NC(Cc1ccccc1)c1csc(NC(=O)Nc2ccccc2Oc2ccccc2)n1 (centres undefined)	.	-7%	?	-29%	-8%
COc1cccc(-n2cc(CNC(=O)C3CCC(=O)N(C4CC4)C3)cn2)c1 (centres undefined)	-1%	4%	1%	1%	-1%
Cc1ccc(Nc2nc(N)nc(CSc3ncccn3)n2)cc1	-4%	32%	93%	2.2µM*	4%
O=C(Cc1ccc(Br)cc1)Nc1cccc(S(=O)(=O)N2CCCCC2)c1	.	2%	10µM*	-60%	-7%
c1ccc(-c2noc(CC3CCCCC3)n2)nc1	2%	21%	-29%	7.1µM*	2%
CC(Sc1ncnc2sccc12)C(=O)Nc1ccc(S(N)(=O)=O)cc1 (centres undefined)	.	?	123%	-45%	-2%
Cc1cc(C)c2nc(N(CCCN(C)C)C(=O)c3ccc(S(=O)(=O)N4CCCCCC4)cc3)sc2c1	-20%	-6%	13µM*	-84%	?
